These results are taken from PubChem BioAssay.

Where “and” joins values, the source holds several entries; their conditions need not be identical. Identical values can stand only once. Calls of active or inactive are those of the source. Unless noted, the rule behind the calls is not given here.

Assay [1] in a line: anti-His antibody binders, primary screen, artefact control for SMM control protein annotation, biochemical, small-molecule microarray, 635 nm fluorescence (AID 1128).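 Note: score merges feature fluorescence with signal-to-noise for each printed compound spot.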 As to conditions: anti-His Alexa647 antibody binding, higher = more signal.
The subject of assay [2] is Human papillomavirus type 1a E7 protein (residues 1-88). As to the kind of experiment: HPV1a E7 small-molecule binders, primary screen, biochemical, small-molecule microarray, residues 1-88, 635 nm (AID 1129). The conditions noted are these: small-molecule microarray binding, fluorescence 635 nm; higher = more signal.
In assay [3] the target is Focal adhesion kinase 1 (Homo sapiens) (UniProt Q05397). Nature of the assay: small-molecule microarray binders of FAK, primary screen, biochemical, 635/667 nm fluorescence, BSA, DTT (AID 1130).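 Note: composite of spot emission at 667 nm and signal to noise over triplicate slides.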 The conditions noted are these: PTK2 binding, 635 nm fluorescence, higher = more signal.
Assay [4] has as its system Fibrinogen (Alexa647-labelled). Nature of the assay: fibrinogen binders on compound microarrays, profiling panel, artefact control for SMM control-protein annotation, biochemical, small-molecule microarray, 635/667 nm fluorescence (AID 1131).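 Note: z-score merges 667 nm fluorescence with per-spot signal-to-noise over triplicate slides.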 The conditions noted are these: fibrinogen-A647 binding fluorescence, higher = more signal.
The target in assay [5] is Follistatin (Homo sapiens) (UniProt P19883). Nature of the assay: follistatin binders on small-molecule microarrays, primary screen, biochemical, small-molecule microarray, 635/667 nm fluorescence (AID 1132). The conditions noted are these: FST binding, 635 nm fluorescence, higher = more signal.
Assay [6] concerns the target Fibroblast growth factor 2 (Homo sapiens) (UniProt P09038). Nature of the assay: FGF2 binders on small-molecule microarrays, primary screen, biochemical, small-molecule microarray, 635/667 nm fluorescence (AID 1133). As to conditions: small-molecule microarray binding, FGF2, fluorescence 635/667; higher = more signal.
Assay [7] is described as follows: mitochondrial membrane potential change in A549 cells, profiling panel, cell-based, JC-1 fluorescence, basal, 24 h, 100 nL (AID 1138).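 Note: A549 lung adenocarcinoma cells under basal conditions with no added stimulus; test concentration not given here.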 As to conditions: higher = more signal.
The next assay relates to Lefty1. As to the kind of experiment: Lefty1 binders on small-molecule microarrays, primary screen, biochemical, small-molecule microarray, 635/667 nm fluorescence (AID 1139). As to conditions: small-molecule microarray binding, fluorescence 635/667; higher = more signal.
The subject of assay [8] is wheat germ agglutinin (Triticum aestivum), Alexa647-labelled. As to the kind of experiment: wheat germ agglutinin binders on compound microarrays, profiling panel, artefact control for SMM control-protein annotation, biochemical, small-molecule microarray, 635/667 nm fluorescence (AID 1140).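 Note: score merges 667 nm feature emission with signal to noise over triplicate slides.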 The conditions noted are these: WGA-A647 binding, 635 nm fluorescence, higher = more signal.

In assay [9] the target is Luciferin 4-monooxygenase (Photinus pyralis) (UniProt P08659). Nature of the assay: firefly luciferase enzyme inhibitors, primary screen, biochemical, luminescence, purified enzyme, 2006 set (AID 1141).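 Note: cell-free assay with purified firefly luciferase at 100 ng per well in PBS; test concentration not given here.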 The conditions noted are these: SteadyGlo luminescence, 30 min, higher = more signal, called active from +8 up or from −8 down.
Assay [10] concerns Wnt5a (protein binding on small-molecule microarray). Nature of the assay: Wnt5a binders on small-molecule microarray, primary screen, biophysical, 635/667 nm fluorescence (AID 1142).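 Note: fluorescence read at 667 nm with signal to noise per printed feature.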 The conditions noted are these: 635 nm fluorescence, higher = more signal.
Assay [11] is described as follows: cell viability in Huh7 cells, primary screen, cytotoxicity control for HCV replication inhibitor project, CellTiter-Glo luminescence, basal, 48 h (AID 1143).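 Note: Huh7 hepatoma cells carrying a hepatitis C replication reporter with no stimulus; test concentration not given here.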 The conditions noted are these: Huh7 HCV replicon, higher = more signal, called active from +8 up or from −8 down.
Assay [12] is described as follows: P. aeruginosa biofilm formation inhibitors, primary screen, PAO1 strain, BacTiter-Glo luminescence, LB-PBS (AID 1144). The conditions noted are these: 12 h, higher = more signal.
Assay [13] in a line: CREB reporter modulators without forskolin, primary screen, cell-based, PC12, CRE-LacZ reporter, unstimulated (AID 1145). As to conditions: no forskolin, luminescence, 4.5 h, higher = more signal, called active from +8 up or from −8 down.
Assay [14] is described as follows: CREB reporter modulators under forskolin, primary screen, cell-based, PC12, CRE-LacZ reporter, forskolin-stimulated (AID 1146).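 Note: PC12 cells with 6xCRE LacZ reporter stimulated by forskolin 10 µM; beta-galactosidase reporter signal reflecting CREB driven transcription.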 As to conditions: luminescence, 4.5 h, higher = more signal, called active from +8 up or from −8 down.
Assay [15] concerns the target Streptavidin (Streptomyces avidinii) (UniProt P22629). Nature of the assay: streptavidin binders on small-molecule microarray, primary screen, artefact control for SMM compound annotation, biophysical, 635/667 nm fluorescence (AID 1147).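 Note: signal reflects streptavidin binding to arrayed compounds as a control protein.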 The conditions noted are these: streptavidin binding, higher = more signal.
Assay [16] in a line: small-molecule binders of probe aInhba, primary screen, biochemical, small-molecule microarray, 635/667 nm fluorescence (AID 1148).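 Note: score merges 667nm spot fluorescence with signal-to-noise for antibody binding to printed compounds.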 The conditions noted are these: higher = more signal.
Assay [17] concerns the target Torsin-1A (Homo sapiens) (UniProt O14656). Nature of the assay: torsin A binders from cell lysate, primary screen, small-molecule microarray, wild-type, 635/667 nm (AID 1149). The conditions noted are these: COS7 hTOR1A-WT lysate, 635 nm fluorescence, higher = more signal.
The target is the same in assay [18]. As to the kind of experiment: small-molecule binders of mutant TOR1A in lysate, primary screen, cell lysate, small-molecule microarray, COS7 lysate, 635/667 nm fluorescence (AID 1150).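 Note: score pools 667 nm emission and signal to noise measuring lysate protein binding.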 As to conditions: COS7 hTOR1A mutant lysate, 635 nm fluorescence, higher = more signal.
The test system of assay [19] is Sonic hedgehog protein (Shh). Nature of the assay: small-molecule binders of Shh protein, primary screen, biochemical, small-molecule microarray, 635/667 nm fluorescence (AID 1151).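 Note: Shh protein binding to compounds spotted on small-molecule microarray slides; score combines spot fluorescence intensity with signal-to-noise across triplicate slides.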 The conditions noted are these: small-molecule microarray binding, 635 nm fluorescence; higher = more signal.

Follistatin (Homo sapiens), sequence (P19883 whole entry, looked up): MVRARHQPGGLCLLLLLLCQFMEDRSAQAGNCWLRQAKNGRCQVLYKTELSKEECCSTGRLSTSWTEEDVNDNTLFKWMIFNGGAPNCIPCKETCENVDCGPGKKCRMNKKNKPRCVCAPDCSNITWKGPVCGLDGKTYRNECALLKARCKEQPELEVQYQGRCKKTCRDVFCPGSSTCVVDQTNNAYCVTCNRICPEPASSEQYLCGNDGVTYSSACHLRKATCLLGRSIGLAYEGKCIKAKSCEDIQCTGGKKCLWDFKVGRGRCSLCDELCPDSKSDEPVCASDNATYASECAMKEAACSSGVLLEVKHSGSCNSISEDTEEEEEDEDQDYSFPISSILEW
Torsin-1A (Homo sapiens), sequence (O14656 whole entry, looked up): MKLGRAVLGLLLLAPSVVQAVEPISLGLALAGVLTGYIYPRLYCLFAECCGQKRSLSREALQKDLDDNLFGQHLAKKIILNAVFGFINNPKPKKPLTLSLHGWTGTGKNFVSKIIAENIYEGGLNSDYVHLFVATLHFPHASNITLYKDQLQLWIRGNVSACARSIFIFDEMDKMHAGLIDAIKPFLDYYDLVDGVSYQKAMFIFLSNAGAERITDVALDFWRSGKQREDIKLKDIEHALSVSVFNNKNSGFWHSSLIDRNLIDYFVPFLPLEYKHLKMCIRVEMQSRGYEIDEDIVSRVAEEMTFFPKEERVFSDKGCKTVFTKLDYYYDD
Streptavidin (Streptomyces avidinii), sequence (P22629 whole entry, looked up): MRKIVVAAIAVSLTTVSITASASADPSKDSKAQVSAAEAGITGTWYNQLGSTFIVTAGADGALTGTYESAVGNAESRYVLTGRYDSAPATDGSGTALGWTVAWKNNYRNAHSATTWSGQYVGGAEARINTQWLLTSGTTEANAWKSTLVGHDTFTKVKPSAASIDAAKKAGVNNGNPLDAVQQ
Focal adhesion kinase 1 (Homo sapiens), sequence (Q05397 whole entry, looked up): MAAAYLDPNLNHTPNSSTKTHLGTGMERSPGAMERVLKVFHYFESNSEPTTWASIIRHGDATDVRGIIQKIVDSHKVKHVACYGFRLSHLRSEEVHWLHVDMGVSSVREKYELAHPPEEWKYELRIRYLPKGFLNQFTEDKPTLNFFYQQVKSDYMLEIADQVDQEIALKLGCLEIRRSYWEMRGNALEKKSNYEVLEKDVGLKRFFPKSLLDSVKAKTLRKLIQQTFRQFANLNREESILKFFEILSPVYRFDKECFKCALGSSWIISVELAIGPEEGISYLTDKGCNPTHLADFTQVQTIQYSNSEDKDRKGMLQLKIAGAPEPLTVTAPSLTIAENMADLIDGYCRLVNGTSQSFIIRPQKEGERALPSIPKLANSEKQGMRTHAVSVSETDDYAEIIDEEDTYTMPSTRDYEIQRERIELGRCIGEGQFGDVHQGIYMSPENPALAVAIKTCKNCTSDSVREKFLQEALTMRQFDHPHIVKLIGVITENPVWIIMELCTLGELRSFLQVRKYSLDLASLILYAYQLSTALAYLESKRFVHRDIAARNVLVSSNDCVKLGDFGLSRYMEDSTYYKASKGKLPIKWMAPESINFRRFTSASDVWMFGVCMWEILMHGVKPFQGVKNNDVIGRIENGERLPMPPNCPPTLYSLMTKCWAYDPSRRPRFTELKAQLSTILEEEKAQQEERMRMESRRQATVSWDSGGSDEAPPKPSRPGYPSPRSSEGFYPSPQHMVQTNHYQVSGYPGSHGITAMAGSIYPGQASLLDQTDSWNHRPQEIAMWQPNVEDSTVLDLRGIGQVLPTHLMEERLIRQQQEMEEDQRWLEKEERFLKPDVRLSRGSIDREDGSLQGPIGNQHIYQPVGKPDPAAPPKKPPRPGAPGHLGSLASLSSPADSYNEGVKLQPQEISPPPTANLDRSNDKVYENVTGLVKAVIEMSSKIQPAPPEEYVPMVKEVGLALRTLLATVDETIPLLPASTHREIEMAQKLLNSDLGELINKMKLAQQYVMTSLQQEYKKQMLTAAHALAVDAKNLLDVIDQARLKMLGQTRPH
Luciferin 4-monooxygenase (Photinus pyralis), sequence (P08659 whole entry, looked up): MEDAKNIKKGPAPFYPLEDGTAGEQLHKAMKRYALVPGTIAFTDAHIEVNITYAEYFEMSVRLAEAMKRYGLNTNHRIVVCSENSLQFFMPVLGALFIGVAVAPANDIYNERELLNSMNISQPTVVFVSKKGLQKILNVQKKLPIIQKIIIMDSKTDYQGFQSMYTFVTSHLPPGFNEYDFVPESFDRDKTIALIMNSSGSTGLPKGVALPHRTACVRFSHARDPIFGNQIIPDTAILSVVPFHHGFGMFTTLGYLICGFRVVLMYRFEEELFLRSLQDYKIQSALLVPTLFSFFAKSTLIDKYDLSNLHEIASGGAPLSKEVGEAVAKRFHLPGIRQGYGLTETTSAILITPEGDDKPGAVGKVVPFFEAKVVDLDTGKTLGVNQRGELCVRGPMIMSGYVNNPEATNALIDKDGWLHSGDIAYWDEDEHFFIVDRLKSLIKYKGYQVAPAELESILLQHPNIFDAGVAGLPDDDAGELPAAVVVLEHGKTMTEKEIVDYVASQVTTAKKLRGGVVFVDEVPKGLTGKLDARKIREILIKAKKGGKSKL
Fibroblast growth factor 2 (Homo sapiens), sequence (P09038 whole entry, looked up): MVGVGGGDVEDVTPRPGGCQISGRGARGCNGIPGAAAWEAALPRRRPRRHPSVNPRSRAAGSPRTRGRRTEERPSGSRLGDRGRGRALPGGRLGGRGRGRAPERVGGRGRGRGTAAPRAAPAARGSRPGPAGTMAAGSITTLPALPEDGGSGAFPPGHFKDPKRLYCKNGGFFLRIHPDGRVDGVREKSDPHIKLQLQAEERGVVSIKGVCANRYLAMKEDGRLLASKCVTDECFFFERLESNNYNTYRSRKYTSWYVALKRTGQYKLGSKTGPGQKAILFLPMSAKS

As for `CO[C@@H]1COC(=O)CC=C[C@H](C)COC(=O)[C@H](C)NC(=O)CC=C[C@H]1C`, the composite z-score in [1] is 0.401; in assay [2], -0.375; in [3], -0.0308; in [4], -0.607; in assay [5], 1.11; in [6] it was 1.72. Besides, the composite z-score in the assay on Lefty1 was 1.03; in assay [8], -0.587; in [10], 0.144; in [15], 0.477; in assay [16], -0.208; in the assay with Torsin-1A (Homo sapiens) [17], 0.919. The composite z-score with Torsin-1A (Homo sapiens) [18] is 1.16; in assay [19] it was 1.19. The z-score is 0.521 in assay [7]; -0.394 (inactive) in [9]; 0.178 (inactive) in assay [11]; 0.213 (inactive) in assay [12]; 1.24 (inactive) in assay [13]; -0.218 (inactive) in assay [14].

On to `CC(CO)N1C(=O)[C@@H]2C3C(=O)OCCC=C[C@H]3OC23C=CCN(Cc2ccccc2)C(=O)[C@@H]13` (stereo not given in full), for which the composite z-score is -0.814 and -1.05 in assay [1]; -0.716 and -0.415 in assay [2]; 0.275 and -0.855 in assay [3]; -1.73 and -0.886 in [4]; -0.972 and -1.08 in assay [5]; -0.995 and -0.746 in assay [6]. For the same compound, the composite z-score was -1.17 and -0.88 in the assay with Lefty1; -1.16 and -0.612 in assay [8]; -0.238 and -0.381 in [10]; -0.422 and -0.768 in assay [15]; -0.128 and -0.0762 in assay [16]; -0.773 and 0.447 with Torsin-1A (Homo sapiens) [17]. In addition, the composite z-score with Torsin-1A (Homo sapiens) [18] was 1.55 and 1.17; in assay [19], -0.525 and 0.901. In addition, the z-score in assay [7] is 0.739 and 0.735; in assay [9], -0.965 (inactive) and -0.875 (inactive); in assay [11], -0.783 (inactive) and 0.124 (inactive); in assay [12], 2.42 (inactive) and 0.328 (inactive); in assay [13], 0.321 (inactive) and 0.195 (inactive); in assay [14] it was -0.937 (inactive) and -0.56 (inactive).

In the case of `CON(C)C(=O)c1nnc2c3ccccc3n(S(=O)(=O)c3ccc(C)cc3)c2n1`, the composite z-score was 0.397 and 0.647 in [1]; 0.836 and 1.11 in [2]; 0.323 and 0.0633 in [3]; 0.88 and 0.578 in assay [4]; 0.229 and 0.552 in [5]; 0.43 and 1.31 in [6]. For the same compound, the composite z-score in the assay with Lefty1 was 0.273 and 0.757; in [8], 0.184 and 0.328; in assay [10], 0.26 and 0.335; in [15], 1.31 and 1.67; in [16], 0.0543 and -0.0018; with Torsin-1A (Homo sapiens) [17] it was 0.201 and 1.19. For the same compound, the composite z-score was 0.492 and 1.11 with Torsin-1A (Homo sapiens) [18]; 0.642 and 1.22 in [19]. Moreover, the z-score in [7] is 0.551 and 0.105; in assay [9], -0.251 (inactive) and -0.0743 (inactive); in assay [11], 0.24 (inactive) and 0.0218 (inactive); in assay [12], 1.36 (inactive) and 0.0837 (inactive); in assay [13], 1.37 (inactive) and 1.28 (inactive); in [14], -0.0387 (inactive) and -0.484 (inactive).

Consider `COCn1c2ccccc2c2nnc(C(C)=O)nc21`, for which the composite z-score in assay [1] is 0.185 and -0.0618; in [2], -0.582 and -0.0453; in [3] it was 0.0699 and -0.0566; in assay [4], -0.0349 and 0.202; in [5], 0.295 and 0.221; in [6], 0.537 and 0.273. The composite z-score in the assay with Lefty1 was 0.419 and 0.53; in [8], -0.114 and -0.144; in [10], -0.122 and 0.0561; in assay [15], -0.121 and -0.232; in assay [16] it was -0.274 and 0.0111; with Torsin-1A (Homo sapiens) [17] it was 0.331 and 0.417. Moreover, the composite z-score is -0.302 and 0.13 with Torsin-1A (Homo sapiens) [18]; 0.479 and 0.343 in [19]. Besides, the z-score in assay [7] is -1.22 and -1.45; in assay [9] it was 0.891 (inactive) and 0.305 (inactive); in [11], -2.71 (inactive) and -2.58 (inactive); in assay [12], -0.843 (inactive) and -0.869 (inactive); in [13] it was 0.11 (inactive) and -0.0732 (inactive); in assay [14], 0.353 (inactive) and 0.754 (inactive).
